Test results: article PMC4336329 (PLoS ONE, 2015)
Out of some 310,000 compounds screened, about 2,200 (0.71%) showed an effect of 50% or more. Effects have a minus sign here. What follows is part of a selection rich in strong results, with near analogues and random picks from the rest.

What follows are compounds tested against human ether-à-go-go-related gene (hERG) potassium channel (human, UniProt Q12809) (assay: primary screen, population patch clamp on CHO cells stably expressing hERG; higher = less effect of the substance).
human ether-à-go-go-related gene (hERG) potassium channel, sequence (Q12809 whole entry, looked up): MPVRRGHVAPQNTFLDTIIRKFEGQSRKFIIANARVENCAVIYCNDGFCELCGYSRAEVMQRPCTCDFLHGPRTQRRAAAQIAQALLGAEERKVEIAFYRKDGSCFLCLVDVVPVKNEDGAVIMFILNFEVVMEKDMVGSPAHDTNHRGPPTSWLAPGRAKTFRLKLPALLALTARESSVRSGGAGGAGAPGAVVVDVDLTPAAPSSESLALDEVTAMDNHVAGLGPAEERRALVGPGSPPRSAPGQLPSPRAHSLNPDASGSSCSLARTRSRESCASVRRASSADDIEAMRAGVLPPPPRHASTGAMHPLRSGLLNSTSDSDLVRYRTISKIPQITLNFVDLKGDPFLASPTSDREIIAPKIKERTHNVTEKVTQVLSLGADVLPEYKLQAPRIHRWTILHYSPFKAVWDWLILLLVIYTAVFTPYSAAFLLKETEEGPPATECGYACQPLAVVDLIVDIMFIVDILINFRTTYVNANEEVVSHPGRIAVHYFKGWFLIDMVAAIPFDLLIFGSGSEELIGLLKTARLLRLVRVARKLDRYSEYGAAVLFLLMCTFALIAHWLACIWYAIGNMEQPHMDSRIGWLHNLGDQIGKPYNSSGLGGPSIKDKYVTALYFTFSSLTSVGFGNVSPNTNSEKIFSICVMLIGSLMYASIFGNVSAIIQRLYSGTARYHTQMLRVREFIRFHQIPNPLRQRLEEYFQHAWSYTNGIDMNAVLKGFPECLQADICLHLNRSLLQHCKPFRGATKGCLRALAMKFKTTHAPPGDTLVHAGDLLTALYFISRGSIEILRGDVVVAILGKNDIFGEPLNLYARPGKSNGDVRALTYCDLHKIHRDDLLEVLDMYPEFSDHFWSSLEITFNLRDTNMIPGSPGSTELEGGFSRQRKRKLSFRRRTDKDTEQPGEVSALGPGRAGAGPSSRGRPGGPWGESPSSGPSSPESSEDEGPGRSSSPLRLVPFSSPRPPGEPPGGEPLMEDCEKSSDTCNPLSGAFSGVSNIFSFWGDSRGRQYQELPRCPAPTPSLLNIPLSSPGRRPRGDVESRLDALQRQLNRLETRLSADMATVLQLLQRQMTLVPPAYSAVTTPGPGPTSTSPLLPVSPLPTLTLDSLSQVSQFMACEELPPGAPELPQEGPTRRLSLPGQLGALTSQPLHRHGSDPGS

SMILES | hERG current change (%, negative = inhibition) at 1uM [%]
CCC(C)N(C(=O)COC(=O)c1nc2nc(C)cc(C)n2n1)C1CCS(=O)(=O)C1 (stereo not shown) | 21.2
Cc1ccc(C(=O)COC(=O)C2C3C=CC(C3)C2C(=O)OCC(=O)c2ccc(C)c(C)c2)cc1C (stereo not shown) | 11.2
CCOC(=O)COc1c(-c2ccc(OC)cc2)oc2ccccc2c1=O | 9.81
CCOC(=O)c1oc2ccccc2c1NC(=O)c1cccs1 | 0.447
COc1ccc(C(CCNCc2ccccc2)c2ccc(F)cc2)cc1 (stereo not shown) | -17.7
Cc1ccc(OCCC(=O)OCC(=O)c2c(N)n(CC(C)C)c(=O)n(C)c2=O)cc1 | -42.3
CN(C)C1(CNC(=O)c2ccc(NS(=O)(=O)c3ccc(Cl)c(Cl)c3)cc2)CCCCC1 | -50.9
COc1cc(O)c(C(CCN2CCCCC2)c2ccc3c(c2)OCO3)c(OC)c1 (stereo not shown) | -72.1
CCCC(=O)Nc1nc2ccc(NC(=O)c3ccccc3F)cc2s1 | 14.1
Cc1ccccc1C(=O)c1cccn1CC(=O)NCCCN1CC(C)CC(C)C1 (stereo not shown) | -59
CN1CCN(C(=O)c2cc3ccccc3oc2=O)CC1 | 8.34
CCOc1nc(S(=O)(=O)c2ccc(C)cc2)c(Cl)s1 | 7.74
CCOCCCn1c(=NC(=O)c2cccs2)c(C#N)cc2c(=O)n3ccccc3nc21 | -49.3
COc1ccc(O)c(/C=N/NC(=O)CN2CCS(=O)(=O)CC2)c1 | 15.5
Cc1cccc(-n2c(O)c(/C=N/NC(=O)c3ccccc3Cl)c3ccccc3c2=O)n1 | 9.11
Cc1[nH]c(=O)[nH]c(=O)c1S(=O)(=O)Nc1cccc([N+](=O)[O-])c1C | 11.5
Cc1cccc(OCC(=O)Nc2ccc3c(c2)nc(CCN2CCCCC2)n3C)c1 | -58.3
Cc1cc([N+](=O)[O-])nn1CC(=O)NNC(=S)Nc1ccc([N+](=O)[O-])cc1 | 11.8
O=C(Nc1cccc(Cl)c1)c1cncn1-c1ccc(F)cc1 | -52.8
O=C(COc1ccc(Cl)cc1)N1CCN(C2CCCC2)CC1.O=C(O)C(=O)O | -68.4
OCCOCCn1c(C2CCCN2c2nc(-c3ccc(F)cc3)cs2)nc2cc(C(F)(F)F)ccc21 (stereo not shown) | -73.2
Cc1cc2c(cc1C)N(Cc1ccc(Cl)cc1)C1=NCCCN12 | -28.4

SMILES | hERG current change (%, negative = inhibition) at 1uM [%]
COc1ccc(C(CCN)c2ccc3c(c2)OCO3)cc1 (stereo not shown) | 13.6
O=C(c1cc([N+](=O)[O-])ccc1N1CCCCC1)N1CCCCC1 | -6.51
CCOc1ccc(NC(=O)CN2CCN(CC(=O)Nc3ccc(C(=O)OC)cc3)CC2)cc1 | -48
COc1ccc(CNC(=O)C(C)Sc2nc3ccccc3c(=O)n2CCCN2CCOCC2)cc1 (stereo not shown) | -95
Cc1cccc(CCNCc2cc3cccc(C)c3[nH]c2=O)c1 | -35.7
COc1ccc(S(=O)(=O)N2CCN(C(=O)CN3C(=O)NC(C)(C)C3=O)CC2)cc1 | 14
Fc1ccc(-n2cc(CNCCc3cccnc3)c(-c3ccccc3Cl)n2)cc1 | -10
COc1ccc(S(=O)(=O)N2CCC(Nc3ccccc3Cl)CC2)cc1 | 28.1
O=C(Nc1ccnn1C1CCN(C/C=C/c2ccc(F)cc2)CC1)C1CCCC1 | -79.3
Cc1ccc(NC(=O)CCN2CCN(C)CC2)cc1.Cl | 14.9
Cc1c(C(=O)NCCCN2CCOCC2)sc2nc(-c3ccc(F)cc3)cn12 | -16.8
CCOC(=O)C1(CCc2ccccc2)CCN(Cc2cccc3nccnc23)CC1 | -19.3
COc1ccc(C2c3ccc(O)cc3Oc3ncn(Cc4ccccc4)c(=N)c32)cc1OC (stereo not shown) | -0.742
O=[N+]([O-])c1cccc(Cl)c1CSc1ccccn1 | 11
OCC1(Cc2ccc(F)cc2)CCCN(CCc2ccccc2)C1 (stereo not shown) | -0.0287
COc1cccc(NC(=O)CN2CCN(c3ccc(F)cc3)CC2)c1 | 2.77
CCc1cc(=O)oc2cc(C)cc(OCC(=O)NCc3ccncc3)c12 | -8.01
Cc1ccc(S(=O)(=O)N2CCOCC2)cc1NC(=O)COC(=O)CNC(=O)c1ccc(C(C)(C)C)cc1 | 20.2
CCCCCCCNC1=CC(=O)CC(c2ccco2)C1 (stereo not shown) | -77.6
Cc1cccc(NC(=O)CN2CCN(CC(=O)NCc3ccc(Cl)cc3Cl)CC2)c1C | 4.8
CC(=O)N1CCN(C(=O)COc2ccc(Br)cc2)CC1 | 3.21
